Measurements from the supplement of paper PMC11732987, “Enantioselective OTUD7B fragment discovery through chemoproteomics screening and high-throughput optimisation” (Communications Chemistry, 2025).

Key:
Assay in all cases: log2 ratio of Biotin-Ahx-Ub-VS probe labelling (fragment/DMSO); higher = less target engagement (more negative = stronger competition), active = hit call of the paper (q ≤ 0.05, log2 ratio ≤ -1)
Settings in all cases: compound concentration: 200 uM; treatment time: 3 h
ALG13 = biological target: T1, ALG13 (UniProt Q9NP73)
T1 sequence (whole entry): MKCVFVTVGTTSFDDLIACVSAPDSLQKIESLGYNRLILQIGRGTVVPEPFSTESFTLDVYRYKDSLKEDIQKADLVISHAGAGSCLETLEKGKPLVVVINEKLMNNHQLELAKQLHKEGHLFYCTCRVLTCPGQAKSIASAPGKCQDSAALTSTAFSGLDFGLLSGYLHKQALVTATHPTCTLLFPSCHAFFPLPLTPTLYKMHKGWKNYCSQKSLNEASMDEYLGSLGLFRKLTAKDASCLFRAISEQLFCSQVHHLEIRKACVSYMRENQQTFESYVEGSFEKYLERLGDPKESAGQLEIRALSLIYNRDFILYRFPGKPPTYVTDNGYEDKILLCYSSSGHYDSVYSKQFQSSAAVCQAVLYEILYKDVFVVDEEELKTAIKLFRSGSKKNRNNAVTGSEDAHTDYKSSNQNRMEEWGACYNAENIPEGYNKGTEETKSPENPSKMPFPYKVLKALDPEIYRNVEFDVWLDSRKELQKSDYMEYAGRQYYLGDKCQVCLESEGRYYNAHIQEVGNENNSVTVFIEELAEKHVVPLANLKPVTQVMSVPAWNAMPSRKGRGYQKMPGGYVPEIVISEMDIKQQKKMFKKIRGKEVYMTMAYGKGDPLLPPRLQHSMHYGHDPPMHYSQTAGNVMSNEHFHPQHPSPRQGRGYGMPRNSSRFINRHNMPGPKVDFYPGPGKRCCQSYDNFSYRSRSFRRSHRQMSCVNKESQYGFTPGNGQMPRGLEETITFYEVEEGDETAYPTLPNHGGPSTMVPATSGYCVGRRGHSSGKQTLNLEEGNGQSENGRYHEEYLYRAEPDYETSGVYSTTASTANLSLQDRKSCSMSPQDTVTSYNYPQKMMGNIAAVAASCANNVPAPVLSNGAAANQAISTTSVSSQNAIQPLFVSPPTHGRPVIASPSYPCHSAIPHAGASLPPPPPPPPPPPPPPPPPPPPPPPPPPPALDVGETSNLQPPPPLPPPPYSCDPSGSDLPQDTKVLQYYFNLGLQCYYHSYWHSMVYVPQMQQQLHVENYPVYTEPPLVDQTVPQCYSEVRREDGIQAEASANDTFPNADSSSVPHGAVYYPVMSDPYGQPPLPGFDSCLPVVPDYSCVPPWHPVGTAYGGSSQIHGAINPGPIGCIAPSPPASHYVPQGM
Outline: (§1)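 Labelling with Biotin-Ahx-Ub-VS (0.5 µM final, 1 h) followed a 3 h triplicate treatment of HEK293T lysate (495 µg per sample, Tris/CHAPS/IGEPAL buffer with protease inhibitors) with fragment at 200 µM or vehicle. Labelled DUBs were NeutrAvidin-enriched, digested with LysC and trypsin, and run by diaPASEF LC-MS/MS. The values, average log2 fragment/vehicle ratios by unpaired t-test, come from global-median-normalised Spectronaut label-free quantities. Proteins with ≥2 unique peptides were used.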

ATXN3 = ATXN3 (UniProt P54252)
Chain of ATXN3 (P54252 whole entry): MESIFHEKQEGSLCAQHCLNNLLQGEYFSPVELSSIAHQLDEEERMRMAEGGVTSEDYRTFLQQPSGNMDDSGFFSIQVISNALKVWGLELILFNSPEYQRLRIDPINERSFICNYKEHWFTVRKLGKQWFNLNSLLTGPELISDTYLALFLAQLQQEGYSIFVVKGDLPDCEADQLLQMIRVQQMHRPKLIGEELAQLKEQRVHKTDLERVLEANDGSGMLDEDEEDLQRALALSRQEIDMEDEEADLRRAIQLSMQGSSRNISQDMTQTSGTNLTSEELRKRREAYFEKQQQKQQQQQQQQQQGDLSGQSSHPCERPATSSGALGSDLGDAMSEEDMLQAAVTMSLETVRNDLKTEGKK
Outline: as §1

BAP1 = biological target: T2, BAP1 (UniProt Q92560)
T2 sequence (whole entry): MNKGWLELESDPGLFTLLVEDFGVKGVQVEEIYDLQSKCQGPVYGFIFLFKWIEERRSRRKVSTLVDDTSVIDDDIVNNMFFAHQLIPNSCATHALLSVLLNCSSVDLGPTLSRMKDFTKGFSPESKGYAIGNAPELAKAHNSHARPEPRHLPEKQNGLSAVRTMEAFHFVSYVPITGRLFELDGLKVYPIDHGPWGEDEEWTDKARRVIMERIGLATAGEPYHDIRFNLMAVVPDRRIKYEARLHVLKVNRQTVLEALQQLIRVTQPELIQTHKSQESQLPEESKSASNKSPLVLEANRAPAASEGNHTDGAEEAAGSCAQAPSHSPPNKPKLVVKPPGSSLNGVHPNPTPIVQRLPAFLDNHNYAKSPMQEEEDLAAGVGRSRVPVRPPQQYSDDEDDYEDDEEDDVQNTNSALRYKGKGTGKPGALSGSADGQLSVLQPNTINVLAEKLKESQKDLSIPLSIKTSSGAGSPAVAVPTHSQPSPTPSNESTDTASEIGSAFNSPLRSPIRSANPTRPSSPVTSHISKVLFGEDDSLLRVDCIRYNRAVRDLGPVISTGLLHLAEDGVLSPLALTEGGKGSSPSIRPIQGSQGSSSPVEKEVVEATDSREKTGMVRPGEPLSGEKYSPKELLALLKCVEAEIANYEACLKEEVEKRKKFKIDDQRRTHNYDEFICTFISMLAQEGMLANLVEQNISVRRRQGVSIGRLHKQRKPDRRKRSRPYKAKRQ
Outline: as §1

EIF3F = EIF3F (UniProt O00303)
Chain of EIF3F (O00303 whole entry): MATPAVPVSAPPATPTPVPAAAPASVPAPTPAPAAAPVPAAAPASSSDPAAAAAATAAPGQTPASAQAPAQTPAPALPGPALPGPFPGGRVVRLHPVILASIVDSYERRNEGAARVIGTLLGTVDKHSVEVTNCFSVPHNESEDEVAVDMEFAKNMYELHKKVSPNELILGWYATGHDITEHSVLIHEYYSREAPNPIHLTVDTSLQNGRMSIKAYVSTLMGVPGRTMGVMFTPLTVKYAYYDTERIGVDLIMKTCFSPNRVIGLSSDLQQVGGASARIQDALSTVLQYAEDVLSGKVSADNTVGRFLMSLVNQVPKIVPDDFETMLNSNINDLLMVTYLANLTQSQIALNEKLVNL
Outline: as §1

EIF3H = EIF3H (UniProt O15372)
Chain of EIF3H (O15372 whole entry): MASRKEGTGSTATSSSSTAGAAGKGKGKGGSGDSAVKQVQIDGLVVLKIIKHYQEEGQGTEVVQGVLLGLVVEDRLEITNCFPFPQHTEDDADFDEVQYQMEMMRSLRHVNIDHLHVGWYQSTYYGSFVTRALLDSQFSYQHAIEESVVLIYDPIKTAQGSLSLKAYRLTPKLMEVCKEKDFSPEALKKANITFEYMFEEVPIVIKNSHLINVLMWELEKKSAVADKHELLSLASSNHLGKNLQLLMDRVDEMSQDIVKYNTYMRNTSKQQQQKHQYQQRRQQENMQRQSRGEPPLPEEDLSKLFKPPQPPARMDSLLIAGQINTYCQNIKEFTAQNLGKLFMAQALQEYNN
Outline: as §1

FAM105A = biological target: T3, FAM105A (UniProt Q9NUU6)
T3 sequence (whole entry): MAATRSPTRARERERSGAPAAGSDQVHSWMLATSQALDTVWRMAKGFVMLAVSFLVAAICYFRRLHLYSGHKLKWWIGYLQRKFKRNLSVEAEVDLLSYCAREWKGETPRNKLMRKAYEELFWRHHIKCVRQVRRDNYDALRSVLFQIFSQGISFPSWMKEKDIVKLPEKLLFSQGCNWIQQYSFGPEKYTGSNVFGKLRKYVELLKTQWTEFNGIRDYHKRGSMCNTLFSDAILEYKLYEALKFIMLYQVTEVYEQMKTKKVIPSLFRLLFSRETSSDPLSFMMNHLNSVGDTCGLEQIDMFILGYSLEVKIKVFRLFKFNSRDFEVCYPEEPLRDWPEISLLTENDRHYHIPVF
Outline: as §1

OTUB1 = OTUB1 (UniProt Q96FW1)
Chain of OTUB1 (Q96FW1 whole entry): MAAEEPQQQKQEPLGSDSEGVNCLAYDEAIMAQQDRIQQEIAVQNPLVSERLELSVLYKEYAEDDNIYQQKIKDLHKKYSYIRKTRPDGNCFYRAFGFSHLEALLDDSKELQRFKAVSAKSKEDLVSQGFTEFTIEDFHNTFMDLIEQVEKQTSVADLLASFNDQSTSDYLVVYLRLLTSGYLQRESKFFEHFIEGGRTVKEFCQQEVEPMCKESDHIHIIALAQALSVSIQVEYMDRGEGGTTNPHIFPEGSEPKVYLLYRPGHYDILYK
Outline: as §1

OTUD4 = biological target: T4, OTUD4 (UniProt Q01804)
T4 sequence (whole entry): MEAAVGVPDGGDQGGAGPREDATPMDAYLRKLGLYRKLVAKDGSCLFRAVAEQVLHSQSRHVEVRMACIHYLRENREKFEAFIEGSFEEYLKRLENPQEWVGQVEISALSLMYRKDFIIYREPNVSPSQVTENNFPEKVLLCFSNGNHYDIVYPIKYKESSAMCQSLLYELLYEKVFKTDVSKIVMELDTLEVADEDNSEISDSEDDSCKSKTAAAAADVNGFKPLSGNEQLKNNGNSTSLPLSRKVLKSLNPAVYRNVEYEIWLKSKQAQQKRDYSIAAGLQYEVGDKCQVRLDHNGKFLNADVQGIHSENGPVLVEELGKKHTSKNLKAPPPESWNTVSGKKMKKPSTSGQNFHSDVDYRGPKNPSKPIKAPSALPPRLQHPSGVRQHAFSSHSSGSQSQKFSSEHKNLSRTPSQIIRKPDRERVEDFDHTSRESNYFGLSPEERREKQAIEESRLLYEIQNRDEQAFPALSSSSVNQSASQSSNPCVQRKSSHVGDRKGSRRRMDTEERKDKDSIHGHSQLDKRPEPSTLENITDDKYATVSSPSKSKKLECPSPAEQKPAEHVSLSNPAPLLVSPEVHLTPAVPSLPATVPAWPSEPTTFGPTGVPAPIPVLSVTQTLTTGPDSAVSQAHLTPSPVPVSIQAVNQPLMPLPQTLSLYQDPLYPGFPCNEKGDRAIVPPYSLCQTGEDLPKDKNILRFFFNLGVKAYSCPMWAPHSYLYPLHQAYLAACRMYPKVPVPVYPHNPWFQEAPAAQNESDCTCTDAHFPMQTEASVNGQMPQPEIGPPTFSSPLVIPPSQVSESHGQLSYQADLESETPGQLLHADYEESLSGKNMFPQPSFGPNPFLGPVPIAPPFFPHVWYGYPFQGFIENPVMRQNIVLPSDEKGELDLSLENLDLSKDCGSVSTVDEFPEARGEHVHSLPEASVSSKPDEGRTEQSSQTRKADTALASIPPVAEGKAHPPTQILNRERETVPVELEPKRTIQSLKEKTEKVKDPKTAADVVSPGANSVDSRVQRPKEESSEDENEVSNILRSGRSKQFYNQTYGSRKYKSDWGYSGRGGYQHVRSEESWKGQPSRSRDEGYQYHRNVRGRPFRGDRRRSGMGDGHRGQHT
Outline: as §1

OTUD5 = biological target: T5, OTUD5 (UniProt Q96G74)
T5 sequence (whole entry): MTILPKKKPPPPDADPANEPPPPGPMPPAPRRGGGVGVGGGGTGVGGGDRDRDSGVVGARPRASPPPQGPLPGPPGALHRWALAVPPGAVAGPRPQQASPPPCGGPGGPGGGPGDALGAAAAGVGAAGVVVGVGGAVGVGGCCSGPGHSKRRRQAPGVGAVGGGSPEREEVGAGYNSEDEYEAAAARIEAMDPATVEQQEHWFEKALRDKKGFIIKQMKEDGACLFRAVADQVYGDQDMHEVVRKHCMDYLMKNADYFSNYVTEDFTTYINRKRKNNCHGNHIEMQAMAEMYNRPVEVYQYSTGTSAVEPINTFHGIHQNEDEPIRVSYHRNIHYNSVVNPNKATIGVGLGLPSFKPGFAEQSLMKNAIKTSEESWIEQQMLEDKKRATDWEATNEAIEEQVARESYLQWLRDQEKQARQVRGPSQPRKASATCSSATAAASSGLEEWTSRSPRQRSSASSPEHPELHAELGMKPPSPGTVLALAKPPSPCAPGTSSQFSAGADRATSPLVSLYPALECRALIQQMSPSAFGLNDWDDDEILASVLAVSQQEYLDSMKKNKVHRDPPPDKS
Outline: as §1

Measured: log2 ratio of Biotin-Ahx-Ub-VS probe labelling

COc1ccc(Cl)cc1NC(=O)CCl
inactive: ALG13 0.166 | ATXN3 -0.592 | EIF3F -0.594 | EIF3H 0.0551 | FAM105A -0.287 | OTUB1 -0.497 | OTUD4 -0.484 | OTUD5 -0.638
active: BAP1 -1.61
